# Values without a mark were called inactive.
# Test system: Vero E6 infected with SARS-CoV-2
# Experiment: inhibition of SARS-CoV-2 cytopathic effect; higher = more antiviral protection, active = above 15
# Conditions: 833.33 nM; 48 h
row,SMILES,inhibition of SARS-CoV-2 cytopathic effect [%]
1,Cc1cc(O)c2c(c1)C(=O)c1cc(O)cc(O)c1C2=O [emodin],1.29
2,CN1CCC(=C2c3ccccc3CCn3c(C=O)cnc32)CC1 [alcaftadine],0.36
3,C[C@@H]1C/C=C/C=C/C=C/C=C/[C@H](O[C@@H]2O[C@H](C)[C@@H](O)[C@H](N)[C@@H]2O)C[C@@H]2O[C@](O)(C[C@@H](O)C[C@H]3O[C@@H]3/C=C/C(=O)O1)C[C@H](O)[C@H]2C(=O)O [natamycin],-6.12
4,CC[C@]1(O)C[C@@H]2CN(CCc3c([nH]c4ccccc34)[C@@](C(=O)OC)(c3cc4c(cc3OC)N(C)[C@H]3[C@@](O)(C(=O)OC)[C@H](OC(C)=O)[C@]5(CC)C=CCN6CC[C@]43[C@@H]65)C2)C1 [Vinblastine (sulfate)],0.75
5,CC(C(=O)O)c1ccc(N2Cc3ccccc3C2=O)cc1 (configuration not stated) [indoprofen],1.21
6,NCC(=O)Nc1ccc(-n2nc(C(F)(F)F)cc2-c2ccc3c(ccc4ccccc43)c2)cc1,-1.2
7,CN1Cc2c(N)cccc2C(c2ccccc2)C1 (configuration not stated) [nomifensine],1.13
8,COc1ccc(-c2ccc3cc(C(=O)O)ccc3c2)cc1C12CC3CC(CC(C3)C1)C2 [adapalene],2.31
9,CC(=O)Oc1c(C)cc(OCC(O)CNC(C)C)c(C)c1C (configuration not stated) [metipranolol],-1.66
10,CCNC(=O)c1noc(-c2cc(C(C)C)c(O)cc2O)c1-c1ccc(CN2CCOCC2)cc1,0.4
11,Cc1c(C(=O)N2CCOc3ccc(-c4ccc(N)nc4)cc3C2)ccc(S(C)(=O)=O)c1F,0.13
12,CCn1c(=O)[nH]c2cc(Cl)c(Cl)cc21,-2.68
13,CC(=O)Nc1c(I)c(C(=O)O)c(I)c(N(C)C(C)=O)c1I [metrizoic-acid],2.48
14,O=C(NCCN1CCC2(CC1)C(=O)NCN2c1cccc(F)c1)c1ccc2ccccc2c1,1.45
15,CCn1cc(C(=O)O)c(=O)c2cnc(N3CCCC3)nc21 [piromidic-acid],-0.21
16,CSc1cc2c(cc1C(F)(F)F)N(C(=O)Nc1cccnc1)CC2,1.75
17,COc1cc(OC)c2c(=O)[nH]c(-c3cc(C)c(OCCO)c(C)c3)nc2c1 [apabetalone],-1.57

# Same assay, conditions: 10000 nM; 48 h
row,SMILES,inhibition of SARS-CoV-2 cytopathic effect
1,NS(=O)(=O)c1cc(C(=O)O)c(NCc2ccco2)cc1Cl [furosemide],2.18%
2,CCN1CCCC(OC(=O)C(c2ccccc2)c2ccccc2)C1 (configuration not stated) [piperidolate],-10.7%
3,N=C(N)S/C=C\C(=O)O,-0.56%
4,c1ccc(N2CCN(CCCOc3ccc4c(c3)OCO4)CC2)cc1,-4.64%
5,COc1cc(NC(=O)c2ccc(-c3ccc(Cl)cc3)o2)cc(OC)c1,0.71%
6,CC(C)(C)c1cc(NC(=O)Nc2ccc(-c3cn4c(n3)sc3cc(OCCN5CCOCC5)ccc34)cc2)no1 [quizartinib],-4.89%
7,Cc1ccc(S(=O)(=O)Nc2ccc3c(c2)c(C(=O)C(F)(F)F)cn3CC(=O)N[C@@H](CC(C)C)C(=O)O)cc1,3.55%
8,CCCCN(CCCC)CC(O)c1cc(Cl)cc2c1-c1ccc(Cl)cc1/C2=C/c1ccc(Cl)cc1 (configuration not stated) [lumefantrine],-1.35%
9,NCCNc1ccc(NCCN)c2c1C(=O)c1ccncc1C2=O [pixantrone],1.13%
10,CCOC(=O)c1ccc(O)cc1 [ethyl-paraben],-1.28%
11,N=C(N)SCCc1c[nH]cn1 [imetit],-1.05%
12,CN[C@@H]1[C@@H](O)[C@@H](O[C@@H]2[C@@H](O)[C@H](O[C@H]3OC(CN)=CC[C@H]3N)[C@@H](N)C[C@H]2N)OC[C@]1(C)O [Sisomicin (sulfate)],-0.58%
13,CO[C@@H]1[C@H](O)[C@@H](CO)O[C@H]1n1cnc2c(NC3CCCCC3)ncnc21,-0.79%
14,NC(=O)[C@H]1CCS[C@@H]2C[C@]3(CCCN3C(=O)Cc3ccc(NC(=O)COc4ccc(Cl)cc4Cl)cc3)C(=O)N12,-6.32%
15,CN(C)CCCCSC(=N)N,2.12%
16,C/C(=N\NC(=N)N)c1cc(NC(=O)CCCCCCCCC(=O)Nc2cc(/C(C)=N/NC(=N)N)cc(/C(C)=N/NC(=N)N)c2)cc(/C(C)=N/NC(=N)N)c1 [semapimod],7.5%
17,C[C@]12CCC(=O)C=C1[C@@H]1C[C@@H]1[C@H]1[C@@H]3[C@@H]4C[C@@H]4[C@@]4(CCC(=O)O4)[C@@]3(C)CC[C@@H]12 [drospirenone],5.09%
18,CC(=O)N1N=C(c2ccc(N)cc2)c2cc3c(cc2C[C@H]1C)OCO3 [talampanel],1.16%
19,O=C(O)C(=O)c1cn(Cc2ccccc2)c2ccc(-c3ccc(OC(F)(F)F)cc3)cc12 [tiplaxtinin],4.09%
20,OCCn1cc(-c2ccc3c(c2)CC/C3=N\O)c(-c2ccncc2)n1,8.08%

row,SMILES,inhibition of SARS-CoV-2 cytopathic effect
1,O=C(O)c1ccc(-n2nc(-c3ccccc3O)nc2-c2ccccc2O)cc1 [deferasirox],0.43%
2,CC(C)CCC[C@@H](C)[C@H]1CC[C@H]2[C@@H]3CCC4=CC(=NO)CC[C@]4(C)[C@H]3CC[C@]12C [olesoxime],3.9%
3,Oc1ccc2c(c1)CC[C@H](c1ccccc1)[C@@H]2c1ccc(OCCN2CCCC2)cc1 [lasofoxifene],49.6% (active)
4,Cc1cc(O)c2c(c1)C(=O)c1cc(O)cc(O)c1C2=O [emodin],2.24%
5,CN1CCC(=C2c3ccccc3CCn3c(C=O)cnc32)CC1 [alcaftadine],-2.28%
6,C[C@@H]1C/C=C/C=C/C=C/C=C/[C@H](O[C@@H]2O[C@H](C)[C@@H](O)[C@H](N)[C@@H]2O)C[C@@H]2O[C@](O)(C[C@@H](O)C[C@H]3O[C@@H]3/C=C/C(=O)O1)C[C@H](O)[C@H]2C(=O)O [natamycin],-4.75%
7,CC[C@]1(O)C[C@@H]2CN(CCc3c([nH]c4ccccc34)[C@@](C(=O)OC)(c3cc4c(cc3OC)N(C)[C@H]3[C@@](O)(C(=O)OC)[C@H](OC(C)=O)[C@]5(CC)C=CCN6CC[C@]43[C@@H]65)C2)C1 [Vinblastine (sulfate)],-0.15%
8,CC(C(=O)O)c1ccc(N2Cc3ccccc3C2=O)cc1 (configuration not stated) [indoprofen],0.49%
9,NCC(=O)Nc1ccc(-n2nc(C(F)(F)F)cc2-c2ccc3c(ccc4ccccc43)c2)cc1,-3.56%
10,CN1Cc2c(N)cccc2C(c2ccccc2)C1 (configuration not stated) [nomifensine],0.73%
11,COc1ccc(-c2ccc3cc(C(=O)O)ccc3c2)cc1C12CC3CC(CC(C3)C1)C2 [adapalene],3.12%
12,CC(=O)Oc1c(C)cc(OCC(O)CNC(C)C)c(C)c1C (configuration not stated) [metipranolol],-3.06%
13,CCNC(=O)c1noc(-c2cc(C(C)C)c(O)cc2O)c1-c1ccc(CN2CCOCC2)cc1,-4.07%
14,Cc1c(C(=O)N2CCOc3ccc(-c4ccc(N)nc4)cc3C2)ccc(S(C)(=O)=O)c1F,1.3%
15,CCn1c(=O)[nH]c2cc(Cl)c(Cl)cc21,-2.08%
16,CC(=O)Nc1c(I)c(C(=O)O)c(I)c(N(C)C(C)=O)c1I [metrizoic-acid],1.65%
17,O=C(NCCN1CCC2(CC1)C(=O)NCN2c1cccc(F)c1)c1ccc2ccccc2c1,83.1% (active)
18,CCn1cc(C(=O)O)c(=O)c2cnc(N3CCCC3)nc21 [piromidic-acid],-1.75%
19,CSc1cc2c(cc1C(F)(F)F)N(C(=O)Nc1cccnc1)CC2,0.95%
20,COc1cc(OC)c2c(=O)[nH]c(-c3cc(C)c(OCCO)c(C)c3)nc2c1 [apabetalone],-0.84%
